Assay [1] concerns the target Calcium and integrin-binding protein 1 (Homo sapiens) (UniProt Q99828). Description: Primary qHTS for Identification of Calcium Integrin Binding Protein 1 (CIB1) Competitor (AID 1508620).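 Also: GST tagged CIB1 binding a fluorescein labelled alphaIIb integrin peptide tracer; top concentration of the series differs between compounds.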 Put shortly:
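Fluorescence polarization competition: GST-tagged CIB1 (1 uM final) preincubated with compound 15 min at room temperature, then FITC-labelled alphaIIb peptide (100 nM final) added. After 15 min at room temperature, polarization read at Ex 480/Em 540.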
In general terms: qHTS replaces the single test concentration by a dilution series.

The nature of assay [2]: Primary qHTS for inhibitors of nuclear receptor binding SET domain protein 2 (NSD2) in an isogenic RCH-ACV NSD2 p.E1099K mutant (9B) (AID 1645876). Also: nearly all actives have a fitted effect of over 70% in size.
Assay [3] in a line: Primary qHTS for inhibitors of nuclear receptor binding SET domain protein 2 (NSD2) in an RCH-ACV wild type WT cells (2C) (AID 1645877). Also: nearly all actives have a fitted effect of over 70% in size. Also: potency is read from the fitted curve at half-maximal effect.

Results filed as inconclusive are left out. Unmarked numbers belong to inactive results. The source made the active and inactive calls. Calls follow the shape of the dose curve; as a rule, active = well fitted curve in the direction sought with a large enough effect; inconclusive = small, poorly fitted or top-dose-only effect, or another doubt; inactive = no such curve, though single readings can be large; an effect the other way counts as inactive or inconclusive.
% is scaled to controls: 0 for no effect and ±100 for the full control effect.

Chain of Calcium and integrin-binding protein 1 (Homo sapiens) (Q99828 whole entry, looked up): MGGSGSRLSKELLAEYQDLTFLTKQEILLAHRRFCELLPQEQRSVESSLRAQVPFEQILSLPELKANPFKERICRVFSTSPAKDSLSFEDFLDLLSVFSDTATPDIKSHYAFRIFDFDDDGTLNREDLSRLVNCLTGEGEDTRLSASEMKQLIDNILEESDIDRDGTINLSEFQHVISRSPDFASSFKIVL

As for `CC(=O)O[C@H]1[C@H](OC(=O)C(C)C)[C@]2(C)OC3(CC[C@]2(C)[C@H]2CCC[C@]4(CO4)[C@]12C)COC(=O)C3` (stereo partly drawn), the Potency result in assay [1], in assay [2] and in assay [3] was “inactive” each time.
As for `O=C(O)c1cccc(C(=O)CCC2OC(n3cnc4c(=O)[nH]cnc43)C(O)C2O)c1` (stereo not drawn), the Potency entry in assay [1], in assay [2] and in assay [3] was “inactive” each time.
As for `CC(O)/C=C/C1(O)C(C)C(O)C(O[C@@H]2O[C@H](CO)[C@@H](O)[C@H](O)[C@H]2O)CC1(C)C` (stereo partly drawn), the Potency result in assay [1], in assay [2] and in assay [3] was “inactive” each time.
As to `CC1(C)CC[C@]2(C(=O)O[C@@H]3O[C@H](CO)[C@@H](O)[C@H](O)[C@H]3O)CC[C@]3(C)C(=CCC4[C@@]5(C)CC[C@H](OC6OC(C(=O)O)C(OC7OC(CO)C(O)C(O)C7O)C(O)C6O)C(C)(C)C5CC[C@]43C)C2C1` (stereo partly drawn), the Potency entry in assay [1] was “inactive”. The activity change, negative = viability loss in assay [2] was -8.98% [at 9.23 µM]. Also, in assay [3], the activity change, negative = cell killing was -22.4% [at 9.23 µM].
For the compound `COC(=O)C1=CO[C@@H](O[C@@H]2O[C@H](CO)[C@@H](O)[C@H](O)[C@H]2O)C2C1CC(O)C2C` (stereo partly drawn), the Potency entry in assay [1], in assay [2] and in assay [3] was “inactive” each time.
Turning to `CC1(C)CC[C@]2(C(=O)O[C@@H]3O[C@H](CO)[C@@H](O)[C@H](O)[C@H]3O)CC[C@]3(C)C(=CCC4[C@@]5(C)CC[C@H](O[C@H]6O[C@H](CO)[C@@H](O)[C@H](O[C@@H]7O[C@H](CO)[C@@H](O)[C@H](O)[C@H]7O)[C@H]6O)C(C)(C)C5CC[C@]43C)[C@@H]2C1` (stereo partly drawn), the Potency result in assay [1] is “inactive”. Also, the activity change, negative = viability loss in assay [2] was 3.49% [at 9.23 µM]. Besides, the activity change, negative = cell killing in assay [3] is 2.79% [at 9.23 µM].
For the compound `COc1ccc(C2C(C(=O)O)C(C(=O)O)C2c2ccc(OC)cc2O[C@@H]2O[C@H](CO)[C@@H](O)[C@H](O)[C@H]2O)c(O[C@@H]2O[C@H](CO)[C@@H](O)[C@H](O)[C@H]2O)c1` (stereo partly drawn), the Potency entry in assay [1], in assay [2] and in assay [3] was “inactive” throughout.
As for `CC1(C)C=Cc2c(ccc3c2[N+]([O-])=C2C3(O)CC34NC(=O)C5(CCCN5C3=O)CC4C2(C)C)O1` (stereo not drawn), the Potency entry in assay [1], in assay [2] and in assay [3] was “inactive” each time.
As for `C[C@]1(OC(=O)/C=C/c2ccccc2)C[C@@H](O)[C@]2(O)C=CO[C@@H](O[C@@H]3O[C@H](CO)[C@@H](O)[C@H](O)[C@H]3O)[C@@H]21`, the Potency result in assay [1], in assay [2] and in assay [3] was “inactive” throughout.
As for `CC1CCC2(C(=O)O)CCC3(C)C(=CCC4C5(C)CCC(O)C(C)(C(=O)O)C5CCC43C)C2C1(C)O` (stereo not drawn), the Potency entry in assay [1], in assay [2] and in assay [3] was “inactive” in each case.
In the case of `CC1=C2C[C@@]3(C)C(CCC[C@@H]3C)C(O)C2(O)OC1=O` (stereo partly drawn), the Potency entry in assay [1] and in assay [2] was “inactive” each time. Also, the Potency in assay [3] was 23 µM (active).
As for `COc1cc(O)cc(C)c1C(=O)O[C@H]1[C@@H](O)[C@@H](n2ccc(=O)[nH]c2=O)O[C@@H]1CO`, the Potency result in assay [1], in assay [2] and in assay [3] was “inactive” in each case.
As for `NC1(c2ccc(NC(=O)c3ccnc(-c4cc(C(=O)O)ccn4)c3)cc2)CC1`, the Potency entry in assay [1], in assay [2] and in assay [3] was “inactive” throughout.
On to `CC(C)C1CCC(CO)=CC1/C=C(\CO)C(=O)OCC1(O)CCC(C(C)C)C2C=C(C(=O)O)COC(=O)C21` (stereo not drawn), for which the Potency entry in assay [1], in assay [2] and in assay [3] was “inactive” in each case.
`CCCO[C@@H]1O[C@H](CO)[C@@H](O)[C@H](O)[C@H]1O[C@@H]1OC[C@@H](O)[C@H](O)[C@H]1O`: the Potency entry in assay [1], in assay [2] and in assay [3] was “inactive” throughout.
As to `COC(=O)C1=COC(OC2OC(CO)C(O)C(O)C2O)C2C(COC(=O)/C=C/c3ccc(O)c(O)c3)C(O)C(O)C12` (stereo not drawn), the Potency entry in assay [1], in assay [2] and in assay [3] was “inactive” each time.
Consider `CC1=C2CC(C)(C)CC2C(O)C2=C(C1)C(=O)OC2O` (stereo not drawn), for which the Potency entry in assay [1], in assay [2] and in assay [3] was “inactive” in each case.
In the case of `COC(=O)C1=CO[C@@H](O[C@@H]2O[C@H](CO)[C@@H](O)[C@H](O)[C@H]2O)[C@H]2[C@@H]1C=C[C@]21C=C([C@H](C)OC(=O)/C=C/c2ccc(O[C@@H]3O[C@H](CO)[C@@H](O)[C@H](O)[C@H]3O)cc2)C(=O)O1`, the Potency entry in assay [1], in assay [2] and in assay [3] was “inactive” each time.
`CCN1CCN(C(=O)N[C@@H](C(=O)N[C@@H]2C(=O)N3[C@@H]2SC(C)(C)[C@@H]3C(=O)O)c2ccccc2)C(=O)C1=O`: the Potency result in assay [1], in assay [2] and in assay [3] was “inactive” in each case.
Regarding `O=C(OC[C@H]1O[C@H](O[C@]2(CO)O[C@H](CO)[C@@H](O)[C@@H]2O)[C@H](O)[C@@H](O)[C@@H]1O)c1ccc(O)cc1`, the Potency result in assay [1], in assay [2] and in assay [3] was “inactive” in each case.
As for `OC[C@H]1O[C@@H](O[C@H]2[C@H](O)[C@@H](CO)O[C@@H](OCc3ccccc3)[C@@H]2O[C@@H]2OC[C@](O)(CO)[C@H]2O)[C@H](O)[C@@H](O)[C@@H]1O`, the Potency result in assay [1], in assay [2] and in assay [3] was “inactive” each time.

The values above are taken from PubChem BioAssay (NCATS).
